Where “and” joins values, the source holds several entries; their conditions need not be identical. Identical values can stand only once. Records with an inconclusive call do not appear. Some compounds were tested as several samples or in several runs, with calls that do not always agree. Calls of active or inactive are those of the source. Unless noted, the call rests on the fitted dose curve; in most records, active means well fitted curve in either direction with a large enough effect (not every such curve was filed as active); inconclusive means small, poorly fitted or top-dose-only effect, or another doubt; inactive means flat fitted curve, though single readings scatter.

Test [1] in a line: AP1 Signaling Pathway (AID 357).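 Further: ME-180 reporter cells stimulated with EGF at its EC50 level; on the % scale 0 is the no-effect control and ±100 the full control effect.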 An outline of the steps: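 Cells are seeded overnight, exposed to compound titrations and an EC50 level of EGF for 5 hours at 37 °C, then loaded with CCF4 dye for 2.5 hours. Beta-lactamase activity under the AP-1 element is read as a blue/green ratio.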
The target in test [2] is Cytochrome P450 1A2 (Homo sapiens) (UniProt P05177). Description: p450-cyp1a2 (AID 410; calls by dose curve; further: potency means the concentration at half of the fitted maximal effect;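 on activity change, negative = inhibition: -100% = full effect of reference inhibitor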). The method in brief:
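Inhibition was calculated relative to 57 uM furafylline (full inhibition). The reaction used human CYP1A2 at 20nM with Luciferin-ME at its Km, 100uM, driven by an NADPH-regenerating system for 60 min at room temperature.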

Test [3] can be described thus: NFAT Signaling Pathway (AID 444).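 Further: carbachol stimulus at about its EC50 of 1 µM final; on the % scale 0 is the no-effect control and ±100 the full control effect.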 The settings on record: Jurkat NFAT-bla M1, carbachol, beta-lactamase ratio, 5 h. The method in brief:
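Jurkat cells with NFAT-driven β-lactamase reporter and co-expressed M1 receptor, stimulated with carbachol (final 1 uM, ~EC50), compound titration, 5 h at 37 °C. CCF4 loaded 1 h at RT; 460/530 nm ratio gave %activity and AC50.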

A short description of test [4]: Stat Signaling Pathway (AID 446).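 Further: ME-180 cervical cancer cells given 40 pM IL-6 alongside compound; SIE-controlled beta-lactamase reporter measured as 460/530 nm FRET emission ratio; on the % scale 0 is the no-effect control and ±100 the full control effect.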 The method in brief:
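Reporter line: ME-180 cervical carcinoma, SIE-beta-lactamase. Treatment: compound with 40 pM IL-6, 5 hrs, 37 C, in low-serum OPTI-MEM with 10 mM HEPES pH 7.3. Detection: 460/530 nm fluorescence.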

A short description of test [5]: Cell Viability - BJ (AID 421; calls by dose curve;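 further: potency means the concentration at half of the fitted maximal effect; cells exposed to compound for 40 hours at 37 °C before readout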). The note with it: BJ fibroblast viability, qHTS. An outline of the steps: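 Cytotoxicity as drop in intracellular ATP (CellTiter-Glo, 20 min RT) after 40 hr compound exposure of BJ fibroblasts at 37 °C. Titrations scaled between DMSO and 100 uM tamoxifen, Hill-fitted for AC50.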
Background: In qHTS, concentration-response curves come from the screen itself.

Test [6] is described as follows: Cell Viability - Jurkat (AID 426;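 active means dose-dependent loss of cell ATP signal giving a full or clear fitted curve, ranked by lower potency value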; further: potency means the concentration at half of the fitted maximal effect). The settings on record: qHTS. An outline of the steps: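 Seed 5000 Jurkat E6-1 cells/well; add compound; incubate 40 hr at 37 °C; add CellTiter-Glo; wait 20 min at room temperature; read luminescence. Fit concentration-response with Hill equation for AC50.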
A short description of test [7]: Cell Viability - Hek293 (AID 427;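 active means compounds whose dose-response curve shows a full or clear partial loss of cell viability, called from curve shape rather than a numeric limit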;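 further: potency means the concentration at half of the fitted maximal effect; cells exposed to compound for 40 hours at 37 °C before reading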). The settings on record: qHTS. The method in brief: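 Luminescent ATP content (CellTiter-Glo, 20 min at room temperature) was measured after a 40 hr, 37 °C compound exposure of HEK293 cells. AC50 values came from Hill-equation fits of qHTS concentration-response data normalized to DMSO and 100 uM tamoxifen.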
Test [8] can be described thus: Cell Viability - HepG2 (AID 433; calls by dose curve;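 further: potency means the concentration at half of the fitted maximal effect; potency for ATP loss meaning cytotoxicity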). The settings on record: qHTS. An outline of the steps:
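In this qHTS format, a 40 h, 37 °C compound incubation of HepG2 cells in complete medium precedes a 20 min CellTiter-Glo step at room temperature. Tamoxifen and doxorubicin serve as positive controls; Hill-equation fits yield AC50.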

Test [9] can be described thus: Cell Viability - MRC5 (AID 434; calls by dose curve;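 further: potency means the concentration at half of the fitted maximal effect; potency reflects cytotoxicity seen as loss of intracellular ATP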). The settings on record: MRC5 lung fibroblast viability, qHTS. An outline of the steps:
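MRC5 normal human lung fibroblasts, 1500 cells/well, exposed to compound for 40 hr at 37 C. Cellular ATP was read by CellTiter-Glo luminescence; data normalized to DMSO and 100 uM tamoxifen, with AC50 from Hill fits.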

A short description of test [10]: Cell Viability - SK-N-SH (AID 435; calls by dose curve;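 further: potency means the concentration at half of the fitted maximal effect; compound exposure lasted 40 h at 37 °C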). The note with it: SK-N-SH neuroblastoma cell viability qHTS. The method in brief: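 Human neuroblastoma line, 40 h exposure at 37 °C, ATP quantified via luciferase luminescence; DMSO and 100 uM tamoxifen define 0 and 100% inhibition for AC50 fitting.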

Chain of Cytochrome P450 1A2 (Homo sapiens) (P05177 whole entry, looked up): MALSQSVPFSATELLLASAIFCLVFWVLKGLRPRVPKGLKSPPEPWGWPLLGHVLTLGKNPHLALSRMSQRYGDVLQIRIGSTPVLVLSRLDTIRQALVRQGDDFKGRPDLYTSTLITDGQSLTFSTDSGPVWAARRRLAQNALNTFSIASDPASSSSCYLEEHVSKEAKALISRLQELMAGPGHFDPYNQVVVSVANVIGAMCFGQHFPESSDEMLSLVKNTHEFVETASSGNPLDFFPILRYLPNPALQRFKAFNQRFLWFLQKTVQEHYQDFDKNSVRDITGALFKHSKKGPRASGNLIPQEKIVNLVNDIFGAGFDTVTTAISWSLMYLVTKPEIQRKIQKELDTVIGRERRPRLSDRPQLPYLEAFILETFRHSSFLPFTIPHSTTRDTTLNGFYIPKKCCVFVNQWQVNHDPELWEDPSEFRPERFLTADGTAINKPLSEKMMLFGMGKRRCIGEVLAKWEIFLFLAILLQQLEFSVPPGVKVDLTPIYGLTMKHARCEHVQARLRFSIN

With `NCCCCNCCCN`, the outcome in test [1] was inactive. The Potency result in [2] is “inactive and 31.6 µM (active)”. Moreover, in test [3] (at 38 µM (top of the series)), the activity change, negative = inhibition is -4.2% (inactive).
Take `Oc1ccc(-c2nc(-c3ccc(F)cc3)c(-c3ccncc3)[nH]2)cc1`: the result in test [1] and in test [4] was inactive. For the same compound, the Potency in test [2] is 15.8 µM (active).
On to `O=c1c(O)c(-c2cc(O)c(O)c(O)c2)oc2cc(O)cc(O)c12`, for which the compound was called inactive in [1] and in [4]. In test [2], the Potency is 5.01 µM (active) and 2 µM (active) and 7.94 µM (active). Further, the activity change, negative = inhibition in [3] (at 17.2 µM (top of the series)) is -3.39% (inactive); in test [3] (at 38 µM (top of the series)), 11.8% (inactive).
For `CN1C(C(=O)Nc2ccccn2)=C(O)c2sccc2S1(=O)=O`, the compound was classed as inactive in test [1] and in [4]. For the same compound, in test [2], the Potency entry was “inactive”. Besides, the activity change, negative = inhibition in test [3] (at 17.2 µM (top of the series)) was 9.83% (inactive).
Turning to `Cc1nc2n(c(=O)c1CCN1CCC(c3noc4cc(F)ccc34)CC1)CCCC2`, the result in test [1] and in test [4] was inactive. For the same compound, the Potency result in test [2] was “inactive”.
Regarding `Cc1ccc(C)c(OCCCC(C)(C)C(=O)O)c1`, the compound was classed as inactive in test [1] and in test [4]. In addition, the Potency in test [2] was 12.6 µM (active); in test [5] it was > 92 µM (inactive); in [6], > 92 µM (inactive); in [7] it was > 92 µM (inactive); in [8], > 92 µM (inactive); in [9], > 92 µM (inactive). In addition, the Potency in [10] was > 92 µM (inactive). In addition, the activity change, negative = inhibition in test [3] (at 17.2 µM (top of the series)) is 0.602% (inactive) and 17.8% (inactive).
`Cc1cc(C2CCCCC2)n(O)c(=O)c1`: the result in [1] and in [4] was inactive. Further, the Potency in test [2] was 15.8 µM (active).
As for `O=C(O)c1cccnc1Nc1cccc(C(F)(F)F)c1`, the compound was classed as inactive in test [1] and in test [4]. In addition, the Potency in test [2] was 10 µM (active) and 5.01 µM (active). For the same compound, the activity change, negative = inhibition in test [3] (at 17.2 µM (top of the series)) was -16.9% (inactive) and -24.7% (inactive); in test [3] (at 38 µM (top of the series)), 5.69% (inactive).
Consider `NC(=NCc1ccccc1)NC(=O)c1nc(Cl)c(N)nc1N`, for which the call in test [1] and in [4] was inactive. Also, the Potency in test [2] is 12.6 µM (active) and 10 µM (active). Further, the activity change, negative = inhibition in test [3] (at 17.2 µM (top of the series)) was -15.5% (inactive); in test [3] (at 38 µM (top of the series)), -27.8% (inactive).
With `CC(=O)Nc1ccc(O)cc1`, the compound was called inactive in test [1] and in test [4]. Also, the Potency entry in [2] is “inactive”. Also, the Potency in test [5], in test [6], in test [7], in test [8], in test [9] and in [10] was > 92 µM (inactive) throughout.
Turning to `O=C(NCC1CCCCN1)c1cc(OCC(F)(F)F)ccc1OCC(F)(F)F` (stereo not given), the result in test [1] and in test [4] was inactive. The activity change, negative = inhibition in test [3] (at 17.2 µM (top of the series)) is -8.46% (inactive).
Turning to `CC(C)(S)[C@@H](N)C(=O)O`, the compound was classed as inactive in test [1] and in test [4].
`CCCOc1ccc2nc(NC(=O)OC)[nH]c2c1`: the compound was called inactive in test [1] and in test [4].
On to `CC1Cc2ccccc2N1NC(=O)c1ccc(Cl)c(S(N)(=O)=O)c1` (stereo not given), for which the compound was classed as inactive in [1] and in test [4]. Moreover, the activity change, negative = inhibition in test [3] (at 17.2 µM (top of the series)) was 6.17% (inactive).
Regarding `CN(C)CCCC1(c2ccc(F)cc2)OCc2cc(C#N)ccc21` (stereo not given), the compound was called inactive in [1] and in [4].
`CC(C)[N+]1(C)[C@@H]2CC[C@H]1CC(OC(=O)C(CO)c1ccccc1)C2` (stereo not given in full): the result in [1] and in test [4] was inactive. Also, the activity change, negative = inhibition in test [3] (at 17.2 µM (top of the series)) was -79.9% (active).
In the case of `Nc1nc(Cl)nc2c1ncn2[C@H]1C[C@H](O)[C@@H](CO)O1`, the call in test [1] and in test [4] was inactive. Besides, the activity change, negative = inhibition in [3] (at 17.2 µM (top of the series)) is 16.6% (inactive) and 27.4% (inactive).
As for `CNC[C@H](O)c1ccc(O)c(O)c1`, the call in [1] and in test [4] was inactive. In test [3] (at 38 µM (top of the series)), the activity change, negative = inhibition is 1.71% (inactive) and -6.16% (inactive).
With `Nc1cc(C(Cl)=C(Cl)Cl)c(S(N)(=O)=O)cc1S(N)(=O)=O`, the compound was classed as inactive in test [1] and in [4]. Further, the activity change, negative = inhibition in test [3] (at 17.2 µM (top of the series)) is -0.14% (inactive).
With `CCCCC(CC)COC(=O)C(C#N)=C(c1ccccc1)c1ccccc1` (stereo not given), the Potency in test [5], in test [6], in test [7], in [8], in test [9] and in test [10] was > 92 µM (inactive) throughout.
As to `CCN(CC)C(=S)SSC(=S)N(CC)CC`, in [2], the Potency was 6.31 µM (active) and 1.58 µM (active).
With `CCOC(=O)C1=C(O)C(=O)N(Cc2ccccc2)C1`, the Potency in test [2] was 1 µM (active).
With `Nc1ccc(S(N)(=O)=O)cc1`, the outcome in test [1] and in test [4] was inactive. Further, the Potency in [5], in [6], in test [7], in test [8], in [9] and in test [10] was > 92 µM (inactive) each time. In test [3] (at 17.2 µM (top of the series)), the activity change, negative = inhibition was -0.0158% (inactive).
As for `CN1CCC(=C2c3ccccc3CCc3sccc32)CC1`, in test [2], the Potency result was “inactive”. The compound was called inactive in test [4].
In the case of `COc1cc2nc(N3CCN(C(=O)C4CCCO4)CC3)nc(N)c2cc1OC` (stereo not given), the compound was called inactive in test [1] and in [4].
Consider `O=C(NCCO[N+](=O)[O-])c1cccnc1`, for which the Potency result in [2] was “inactive”.
Same read-out and setting: the value for `CCN(CC)CCOc1ccc(Cc2ccccc2)cc1` was 12.6 µM (active).
As to `Oc1ccc(OCc2ccccc2)cc1`, the Potency in test [2] was 1.58 µM (active). In addition, the activity change, negative = inhibition in test [3] (at 17.2 µM (top of the series)) is -7.24% (inactive). Moreover, in test [4], the call was inactive.
Regarding `CN(C)c1ccc2nc3ccc(=[N+](C)C)cc-3sc2c1`, the Potency was 14.2 µM (active) in test [6]; 35.6 µM (active) in test [7]; 4.17 µM (active) in test [8]; 37.8 µM (active) in test [9]; 10.9 µM (active) in test [10].

These data come from PubChem BioAssay (NCATS).
